The results in this text go back to PubChem BioAssay AID720550 (National Center for Advancing Translational Sciences (NCATS), 2013).

Inconclusive results are not listed. A call without a number means that no potency is given here. The source made the active and inactive calls. The call rests on the fitted dose curve; in most records, active means well fitted curve in the direction sought with a large enough effect; inconclusive means small, poorly fitted or top-dose-only effect, or another doubt; inactive means no such curve, though single readings can be large or run the other way.

The assay can be described thus: qHTS for Inhibitors of Bloom's syndrome helicase (BLM): Thiazole Orange DNA Binding Counterscreen for SAR. The settings on record: fluorescence; Potency: Thiazole orange DNA displacement; series mostly up to 57.1 µM. The procedure, abridged:
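Counterscreen for nonspecific DNA binding: thiazole orange (100 nM) pre-bound to 50 nM unlabeled DNA, test compound added, 15 min room-temperature incubation, then ex 480/em 530 nm fluorescence measured; lack of displacement preferred.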
As for `O=C(Nc1ccc2ccccc2c1)Nc1nnc(-c2cccnc2)s1`, the Potency result is “inactive”.

Regarding `O=C(Nc1ccc(Cl)c(Cl)c1)Nc1nnc(C2CCCCC2)s1`, the Potency result is “inactive”.

For `N#Cc1cc(NC(=O)Nc2nnc(-c3ccncc3)s2)ccc1Cl`, the Potency result was “inactive”.

On to `Cc1cc(NC(=O)Nc2nnc(-c3cccnc3)s2)ccc1Br`, for which the Potency result was “inactive”.

On to `Cc1ccccc1-c1nnc(NC(=O)Nc2ccc3ccccc3c2)s1`, for which the Potency result was “inactive”.

As for `O=C(Nc1ccc(Cl)c(C(F)(F)F)c1)Nc1cccc(-c2ccncc2)n1`, the Potency entry was “inactive”.

For `O=C(Nc1nnc(-c2ccncc2)s1)Nc1ccc(Cl)cc1Cl`, the Potency entry is “inactive”.

In the case of `O=C(Nc1ccc(Br)cc1)Nc1nnc(-c2ccncc2)s1`, the Potency entry is “inactive”.

Turning to `O=C(Nc1ccc(Cl)c(Cl)c1)Nc1nnc(Br)s1`, the Potency result was “inactive”.

As for `O=C(Nc1ccc(Cl)c(C(F)(F)F)c1)Nc1nnc(-c2cccnc2)s1`, the Potency entry is “inactive”.

For the compound `O=C(Nc1ccc2ccccc2c1)Nc1nnc(-c2ccc(Cl)cc2)s1`, the Potency result is “inactive”.

As to `O=C(Nc1ccc2ccccc2c1)Nc1nnc(-c2ccc(O)cc2)s1`, the Potency entry is “inactive”.

Turning to `O=C(Nc1ccc(N2CCOCC2)c(C(F)(F)F)c1)Nc1nnc(-c2ccncc2)s1`, the Potency is 4.08 µM (active).

Regarding `CN1CCN(c2nnc(NC(=O)Nc3ccc(Cl)c(Cl)c3)s2)CC1`, the Potency result is “inactive”.

With `O=C(Nc1ccc(N2CCOCC2)c(F)c1)Nc1nnc(-c2ccncc2)s1`, the Potency result was “inactive”.

With `O=C(Nc1ccc(Cl)c(Cl)c1)Nc1nnc(-c2ccncc2)o1`, the Potency result is “inactive”.

With `O=C(Nc1ccc(F)c(C(F)(F)F)c1)Nc1nc(-c2ccncc2)cs1`, the Potency entry was “inactive”.

As for `O=C(Nc1ccc(Cl)c(Cl)c1)Nc1nnc(N2CCNCC2)s1`, the Potency entry is “inactive”.

As for `O=C(Nc1ccc(Cl)c(Cl)c1)Nc1ccnc(-c2ccncc2)n1`, the Potency entry is “inactive”.

Take `O=C(Nc1ccc2ccccc2c1)Nc1nnc(-c2ccncc2)s1`: the Potency entry was “inactive”.

`O=C(Nc1ccc(-c2nc3ccccc3[nH]2)cc1)Nc1ccc2c(c1)OCCO2`: the Potency result is “inactive”.

Consider `CN(C(=O)Nc1ccc2ccccc2c1)c1nnc(-c2ccncc2)s1`, for which the Potency result is “inactive”.

Regarding `N#Cc1cc(NC(=O)Nc2nnc(-c3ccncc3)s2)ccc1-c1cn[nH]c1`, the Potency entry was “inactive”.

Consider `Cc1cc(NC(=O)Nc2nnc(C3CCCCC3)s2)ccc1F`, for which the Potency entry is “inactive”.

As to `O=C(Nc1cccc(C(=O)O)c1)Nc1nnc(-c2ccncc2)s1`, the Potency result is “inactive”.

Take `O=C(Nc1ccc2ccccc2c1)Nc1cccc(-c2ccncc2)n1`: the Potency result was “inactive”.

Take `Cc1cc(C)c(-c2nnc(NC(=O)Nc3ccc4ccccc4c3)s2)c(C)c1`: the Potency entry is “inactive”.

In the case of `O=C(Nc1ccc(Cl)c([N+](=O)[O-])c1)Nc1nnc(-c2ccncc2)s1`, the Potency was 0.513 µM (active).

For the compound `O=C(Nc1ccc(Cl)c(C(F)(F)F)c1)Nc1nnc(-c2ccncc2)s1`, the Potency result was “inactive”.

With `O=C(Nc1ccc(Br)c(Br)c1)Nc1cccc(-c2ccncc2)n1`, the Potency entry was “inactive”.

For `O=C(Nc1nnc(-c2ccncc2)s1)Nc1cccc2ccccc12`, the Potency entry was “inactive”.

Regarding `N#Cc1cc(NC(=O)Nc2cccc(-c3ccncc3)n2)ccc1Cl`, the Potency entry is “inactive”.

As to `CC(C)(C)NC(=O)Nc1nnc(-c2ccncc2)s1`, the Potency result is “inactive”.

Take `O=C(Nc1ccc2ccccc2c1)Nc1nnc(-c2ccccc2Cl)s1`: the Potency entry is “inactive”.

Regarding `O=C(Nc1ccc(F)c(C(F)(F)F)c1)Nc1nnc(-c2cccnc2)s1`, the Potency result was “inactive”.

`O=C(Nc1nnc(-c2ccncc2)s1)Nc1ccc(Cl)c2ccccc12`: the Potency result is “inactive”.

With `N#CN/C(=N\c1nnc(-c2ccncc2)s1)Nc1ccc(F)c(C(F)(F)F)c1`, the Potency result was “inactive”.

With `COc1ccc(NC(=O)Nc2ccc(-c3nc4ccccc4[nH]3)cc2)cc1OC`, the Potency result was “inactive”.

In the case of `O=C(Nc1ccc2sccc2c1)Nc1nnc(-c2ccncc2)s1`, the Potency result is “inactive”.
